From PubChem BioAssay (NCI)
Compounds without any hit were thinned out: in the full panel of roughly 83,000, 20% have a hit.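 In brief: 96-well plates, 48 h treatment, single concentration, percent growth endpoint.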 A number with no mark means an inactive call. Active and inactive are the calls of the source. The calls were made as follows: active = growth percent below 10; inactive = the rest.

What was measured:
Assay in all cases: NCI-60 one-dose screen, 48 h (100 = growth as untreated, 0 = no growth, -100 = all killed)
Settings in all cases: 10 µM unless noted
[1] = tested on: NCI-H23 lung
[2] = tested on: NCI-H226 lung
[3] = tested on: NCI-H322M lung
[4] = tested on: HOP-62 NSCLC
[5] = tested on: NCI-H460 lung
[6] = tested on: HOP-92 NSCLC
[7] = tested on: NCI-H522 lung
[8] = tested on: A549/ATCC NSCLC
[9] = tested on: 786-0 renal
[10] = tested on: COLO 205 colon
[11] = tested on: DU-145 prostate
[12] = tested on: K-562 leukemia
[13] = tested on: MALME-3M melanoma
[14] = tested on: MDA-MB-231 breast
[15] = tested on: RXF 393 renal
[16] = tested on: SF-268 CNS
[17] = tested on: SF-295 CNS
[18] = tested on: SF-539 CNS
[19] = tested on: UACC-257 melanoma
[20] = tested on: M14 melanoma

SMILES	growth [1] [%]	growth [2] [%]	growth [3] [%]	growth [4]	growth [5]	growth [6]	growth [7]	growth [8] [%]	growth [9] [%]	growth [10]	growth [11] [%]	growth [12]	growth [13]	growth [14]	growth [15]	growth [16] [%]	growth [17]	growth [18]	growth [19]	growth [20]
CN(CCCN(C)CCC1CCCCC1)CCC1CCCCC1	64.1	66.9	94.6	57.3%	29%	21.3%	69.6%	83.7	53.2	-81% (active)	83.8	-57.5% (active)	-74.7% (active)	-3% (active)	-4.36% (active)	84.2	27.1%	-57.7% (active)	-66.3% (active)	-100% (active)
Oc1cc2ccccc2c(-c2c(O)c(O)cc3ccccc23)c1O	41.5	39.6	47.9	42.3%	9.65% (active)	-22.5% (active)	1.24% (active)	36.1	50	58.1%	47.3	43.8%	75.4%	75.1%	72.7%	37.9	-48% (active)	21.4%	56.1%	25%
COc1cc(C(=O)NC(=S)NCc2ccncc2)cc(OC)c1OC	91.8	86.4	89.5	107%	110%	89.2%	56.7%	99	97.5	95.3%	103	86.2%	104%	114%	95.8%	102	96.5%	95.8%	103%	106%
O=C(O)C1CSC(c2ccccc2)N1 (stereo not drawn)	95	97	98.8	89.5%	98.5%	111%	79.4%	100	112	84.6%	105	128%	98.8%	80.9%	106%	102	99.8%	–	106%	95.6%
C=C1SC(=Nc2c(C)cccc2C)N(c2nc(Cl)nc(Cl)n2)C12CCCCC2	103	104	85.4	105%	110%	105%	82.9%	96.2	99.9	109%	108	95.2%	90.3%	115%	106%	107	–	116%	94.6%	97.9%
COc1ccc2c(c1)Nc1ccccc1S2	104	108	101	105%	109%	78.5%	98.9%	104	98.7	111%	116	102%	105%	109%	115%	–	108%	103%	115%	101%
ON1CCCC1	108	103	108	108%	109%	92.4%	91.9%	100	98.4	113%	113	90.7%	106%	114%	107%	106	–	108%	102%	104%
CCN(CC)CCCC(C)NC(=S)N/N=C(\C)c1ccccn1 (stereo not drawn)	73.1	33.2	31.9	45.4%	24.7%	46.1%	47.2%	48.9	23.4	28.9%	42.1	38.7%	33.5%	36.8%	49.4%	43.7	–	31.2%	57.4%	37.2%
CC(=O)[C@@]1(O)CC[C@H]2[C@@H]3CC[C@@H]4CC(=O)CC[C@]4(C)[C@H]3[C@@H](O)C[C@@]21C	96.9	95.9	105	74.2%	110%	84.3%	88.4%	81.7	99.2	95.3%	111	94.9%	108%	99.6%	105%	99.1	91.9%	96.8%	–	93%
CCN(C(=O)Nc1ccccc1Cl)c1ccccc1	101	107	109	111%	108%	101%	106%	100	112	113%	109	93.9%	100%	109%	115%	109	–	104%	102%	111%
O=[N+]([O-])c1c(Cl)ncnc1Cl	111	100	125	104%	93.2%	85.7%	97.3%	92.8	109	113%	110	109%	104%	120%	108%	–	–	88.9%	86%	118%
S=c1nc2[nH]c3ccccc3c2n[nH]1	96.3	83.1	98.9	-1.58% (active)	99.5%	55.7%	108%	104	109	108%	102	106%	97.7%	86.6%	–	87.6	72%	85.1%	107%	107%
CC(C)NC(=O)OCc1c(COC(=O)NC(C)C)c(-c2ccc(Cl)cc2)n2c1CCC2	36.5	63	62.8	46.4%	24.6%	26.2%	51.2%	66.5	36.4	57.2%	15	58.4%	59.3%	65.8%	–	31	20.8%	16.3%	88.8%	–
CCCCCCCCCCCCCCCCOc1ccccc1NC(=O)CC(C)=O	111	105	109	112%	112%	96.4%	87.1%	91.7	59.8	131%	92	87.1%	117%	87.4%	107%	103	–	94.5%	117%	109%
O=C(CC(CC(=O)c1ccccc1)c1ccccn1)c1ccccc1	92.9	95.7	102	105%	102%	94.7%	95.1%	98.5	113	101%	110	92.6%	91.5%	92.7%	111%	105	–	106%	105%	103%
Nc1cc(N)ncn1	95.1	93.9	103	112%	107%	96%	104%	103	104	104%	110	91.3%	106%	96.1%	–	102	104%	99.2%	112%	–
OCC(O)COc1ccc(Cl)cc1Cl (stereo not drawn)	105	106	95.1	88.4%	111%	130%	79.5%	72.6	93.4	94%	110	88.6%	94.8%	97.8%	115%	105	97.5%	–	79.6%	95.9%
